Measured values published in PubChem BioAssay (NCI).
This is part of a sample that, as a whole, favours compounds with a hit. Of some 79,000 tested, about 15% had one in any assay. Calls of active or inactive are those of the source. Cut-off read from the data, not from the text of the source: active = growth inhibition above about 70%; inactive = the rest.

Key:
[1] = NCI Yeast Anticancer Drug Screen. Data for the rad50 strain (AID 155);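 note: 0% = growth of vehicle-only cultures of the same strain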; details: S. cerevisiae rad50 strain growth inhibition; at 50.0 µM; stronger effect = higher value
How it was run: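 Genetically altered yeast (DNA repair pathway); compound treatment; growth inhibition vs vehicle ctrl.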

[2] = NCI Yeast Anticancer Drug Screen. Data for the mec2-1 strain (AID 157); details: S. cerevisiae mec2-1 strain, at 50.0 µM, stronger effect = higher value
How it was run: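 Vehicle-treated cultures served as reference for growth inhibition of compound-exposed mec2-1 yeast.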

[3] = NCI Yeast Anticancer Drug Screen. Data for the sgs1 mgt1 strain (AID 161);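 note: 0% = growth of cultures given vehicle only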; details: S. cerevisiae sgs1 mgt1 strain, at 50.0 µM, stronger effect = higher value
How it was run: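 Test agents were incubated with a DNA-repair-mutant yeast strain. Growth was then read and compared against vehicle-treated controls.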

[4] = NCI Yeast Anticancer Drug Screen. Data for the cln2 rad14 strain (AID 165);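 note: 0% = growth equal to vehicle treated cultures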; details: S. cerevisiae cln2 rad14 strain, at 50.0 µM, stronger effect = higher value
How it was run: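 Each compound was tested on cln2 rad14 yeast. Inhibition of growth was calculated against vehicle-exposed controls.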

[5] = NCI Yeast Anticancer Drug Screen. Data for the bub3 strain (AID 167); details: S. cerevisiae bub3 mutant strain, at 50.0 µM, stronger effect = higher value
How it was run: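 Yeast carrying a defined mutation is treated with each compound, and growth is compared with that of vehicle-exposed cells to give inhibition.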

[6] = NCI Yeast Anticancer Drug Screen. Data for the mlh1 rad18 strain (AID 175); details: S. cerevisiae mlh1 rad18 strain growth inhibition; at 50.0 µM; stronger effect = higher value
How it was run: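 Vehicle-treated cultures served as the reference for growth inhibition in a yeast strain carrying DNA damage repair alterations exposed to each compound.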

Measured: growth inhibition

COc1ccc(CC#N)cc1
inactive: [1] -51.1% | [2] -5.25% | [3] 19.4% | [4] -35% | [5] 1.4% | [6] 15.2%

COC(=O)Nc1nc2ccccc2[nH]1
inactive: [1] -18.6% | [2] -4.4% | [3] -13% | [4] 4.2% | [5] 2.45% | [6] 7.15%

ClCC1CCN(CCc2ccccc2)CC1
inactive: [1] -5.5% | [2] 13.8% | [3] 8.65% | [4] -36.6% | [5] -17.8% | [6] 9.65%

CN1CC(NC(=O)N(CCCl)N=O)CC2c3cccc4c3c(cn4N=O)CC21 (centres undefined)
inactive: [1] 17.8% | [2] 10.6% | [3] 21.4% | [4] 18.6% | [5] -3.7% | [6] 52.1%

CC(C)(C)[SH+]CC[SH+]C(C)(C)C.[C-]#[O+].[C-]#[O+].[C-]#[O+].[C-]#[O+].[Cr]
inactive: [1] 13.6% | [2] -19.1% | [3] -7.25% | [4] -4.4% | [5] 3.65% | [6] 3.35%

CCNP(=S)(OCC)OCC
inactive: [1] -9.2% | [2] 3.15% | [3] 5.05% | [4] -3.9% | [5] -2.7% | [6] -4%

CCOc1ccc(N)cc1
inactive: [1] -4.65% | [2] 10.9% | [3] -6.05% | [4] 5.85% | [5] 0.45% | [6] 8.65%

CCCCCCCCCCCCCCCCOc1ccc(S(=O)(=O)F)cc1C(=O)Nc1ccc(S(=O)(=O)Nc2cccc3ccccc23)cc1
inactive: [1] 3.3% | [2] 1.9% | [3] -2.75% | [4] -3.05% | [5] -0.3% | [6] 5.35%

Cc1ccccc1N
inactive: [1] 4.1% | [2] -14.4% | [3] -1.15% | [4] -1.7% | [5] -1.55% | [6] 4.4%
